PubChem BioAssay AID1259318 (Sanford-Burnham Center for Chemical Genomics, 2017)
In all, about 370,000 compounds went through this assay and about 3,000 (0.81%) were called active. This is one part of a sample in which actives are shown more often than they occur.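 The calls were made as follows: active = activity above about 14% (limit read from the data; passing the limit was not always enough); inactive = the rest.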

molecular target: Nuclear receptor subfamily 1 group D member 1 (Homo sapiens) (UniProt P20393); experiment: modulators of Rev-erb alpha DNA binding, primary screen, biochemical, FITC-DNA, fluorescence polarization, uHTS (AID 1259318); conditions: Rev-erbα–FITC-DNA binding, 90 min, at 10 µM, active compounds read high;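 also: 0% = DMSO wells with 35 nM protein and 100% = DMSO wells with 750 nM protein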
Sequence (P20393 whole entry, looked up): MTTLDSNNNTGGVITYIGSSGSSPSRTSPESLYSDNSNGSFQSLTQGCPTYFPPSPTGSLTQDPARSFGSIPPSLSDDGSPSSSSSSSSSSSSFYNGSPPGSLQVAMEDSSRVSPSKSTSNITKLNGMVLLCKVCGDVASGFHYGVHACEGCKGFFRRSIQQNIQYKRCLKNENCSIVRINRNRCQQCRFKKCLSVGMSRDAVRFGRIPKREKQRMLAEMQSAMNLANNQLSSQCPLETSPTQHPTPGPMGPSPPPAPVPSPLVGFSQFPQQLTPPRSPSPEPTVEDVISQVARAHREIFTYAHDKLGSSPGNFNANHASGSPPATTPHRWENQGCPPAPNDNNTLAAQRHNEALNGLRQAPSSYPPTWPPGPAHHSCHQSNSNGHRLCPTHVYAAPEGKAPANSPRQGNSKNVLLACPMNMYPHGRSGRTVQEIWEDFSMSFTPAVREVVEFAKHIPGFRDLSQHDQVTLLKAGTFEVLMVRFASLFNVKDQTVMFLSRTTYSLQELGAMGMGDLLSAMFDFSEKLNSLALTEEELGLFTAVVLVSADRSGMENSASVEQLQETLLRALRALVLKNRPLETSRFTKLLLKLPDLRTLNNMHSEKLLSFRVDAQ

SMILES | activity
Cc1nc(Nc2ccccc2C)c2cnn(C)c2n1 | 3.28% (inactive)
Cc1ccc(-c2ccc(CN3C(C)C(=O)N(Cc4cn(CCC5OCCCO5)nn4)CCS3(=O)=O)cc2)cc1 (configuration not stated) | 1.81% (inactive)
COCCN1CCn2c(nc3cc(NS(C)(=O)=O)ccc32)C1 | -3.86% (inactive)
COc1cc2c(cc1OC)[C@@H](Cc1cc(OC)c(OC)c(OC)c1)[N+](C)(CCCOC(=O)CC/C=C/CCC(=O)OCCC[N+]1(C)CCc3cc(OC)c(OC)cc3[C@H]1Cc1cc(OC)c(OC)c(OC)c1)CC2 (some centres not stated) | 4.74% (inactive)
CCSc1nnc(SCC(=O)NNC(=O)c2ccccc2F)s1 | -6.25% (inactive)
CCCNC(=O)CCc1c(C)nc2c(c(C)nn2-c2ccccc2)c1C | -3.83% (inactive)
COc1ccc(Cl)cc1-n1c(C)cc(C(=O)OCC(=O)N2CC(=O)Nc3ccccc32)c1C | -0.59% (inactive)
COc1cccc(-n2c(SCC(=O)c3c[nH]c4ccccc34)nc3ccccc3c2=O)c1 | 69.3% (active)
N#Cc1ccc(OCCCN2CCC(C(O)(c3ccccc3)c3ccccc3)CC2)c(F)c1 | 2.99% (inactive)
Cc1cc(C)c(C(=O)CSc2nc(C)cc(=O)[nH]2)c(C)c1 | -1.57% (inactive)
COCCCNC(=O)Cn1cc(/C=C(\C#N)C(=O)N2CCN(c3ccccc3)CC2)c2ccccc21 | 1.28% (inactive)
Cc1cccc([C@@H]2[C@@H]3C(=O)N(C)C(=O)[C@@H]3[C@@H]3C(=O)Nc4ccccc4C(=O)N23)c1 | 1.77% (inactive)
CN1C(=O)c2ccc(C(=O)Nc3ccc(Br)cn3)cc2C1=O | 73.7% (active)
CCOC(=O)c1c(C)oc2cc(Br)c(OCC(N)=O)cc12 | 27.8% (active)
COc1nc(-c2ccc(Cl)cc2)ccc1-c1noc(-c2cccs2)n1 | 56.6% (active)
O=C(/C=C/c1ccc(Cl)cc1)Nc1ccc(Br)cn1 | -0.31% (inactive)
CCC1Nc2ncnc(N3CCN(c4ccccc4)CC3)c2N(Cc2ccc(Cl)cc2)C1=O (configuration not stated) | -0.29% (inactive)
Cc1cccc(C(=O)Nc2ccccc2C(=O)NCc2cccnc2)c1 | 0.06% (inactive)
COc1ccc(CN2C/C(=C/c3ccccc3)N3C(=O)C[C@@H](c4ccccc4)N=C23)c(OC)c1 | -2.77% (inactive)
Cc1ccc2nc(-c3ccc(NC(=O)CN(C)S(=O)(=O)c4ccccc4)cc3)sc2c1 | 8.26% (inactive)
Oc1ccc2ccc3cccc[n+]3c2c1 | 34.3% (active)
CC(=O)C1(C)N(O)C(C)(C)C(c2cccs2)=[N+]1[O-] (configuration not stated) | -3.38% (inactive)
COc1ccc(NC(=O)CSc2ncnc3[nH]ncc23)cc1 | -0.29% (inactive)

SMILES | activity
COc1cccc(N2CCN(CC(=O)N(C)Cc3ccc(F)cc3)CC2)c1 | -5.17% (inactive)
Cc1ccc(CNC(=O)CC(NC(=O)c2ccccc2)c2ccccc2)cc1 (configuration not stated) | -3.7% (inactive)
Cc1cc(C)c2c(-c3ccc(F)cc3)c(C#N)c(=O)n(C)c2n1 | 56.8% (active)
O=C(CSc1nc2ccccc2c(=O)n1CCCO)NC1CC1 | 4.03% (inactive)
CCSC1=NCCN1S(=O)(=O)c1ccc(F)cc1 | 8.78% (inactive)
Nc1cccc(OCCCCCOc2cccc(N)c2)c1 | 5% (inactive)
Cc1nn(CCOc2ccc(Br)cc2)c(C)c1[N+](=O)[O-] | 3.89% (inactive)
C=CCn1c(CCNC(=O)c2cccs2)n[nH]c1=S | -1.01% (inactive)
Cc1cc(Br)ccc1NC(=O)c1sc2ncn(CC(=O)N3CCN(c4ccccn4)CC3)c(=O)c2c1C | 58.2% (active)
COc1ccc(C)cc1NC(=O)NCCCCc1ccccc1 | -4.58% (inactive)
CSc1ccc(-c2c(C#N)c(N)nc3c2c(C)nn3-c2ccccc2)cc1 | 59.1% (active)
CN(C(N)=NC(=O)/C=C/c1ccccc1)C(C#Cc1ccccc1)Cc1ccccc1 (configuration not stated) | -4.88% (inactive)
Cc1cc(Cl)ccc1NNC(=O)c1snnc1C | 3.67% (inactive)
O=C(c1cccs1)N1CCCC(c2nc(-c3ccc(F)cc3)no2)C1 (configuration not stated) | 1.09% (inactive)
O=C(COc1ccc2ccccc2c1)N1CCN(C(=O)c2cccs2)CC1 | 7.29% (inactive)
COCCn1c(C)cc(C(=O)COC(=O)/C=C/c2cccc(OC)c2)c1C | 6.09% (inactive)
COc1ccc(O)c(C(=O)c2cnc3c(c2)c(-c2ccc(F)cc2)c(C#N)c(=O)n3C)c1 | -4.88% (inactive)
O=C(COC(=O)c1cccc(Cl)c1)Nc1ccc2[nH]c(=O)[nH]c2c1 | -0.59% (inactive)
COc1ccc2[nH]c(C(=O)Nc3ccccc3Cl)cc2c1 | 49.3% (active)
COc1ccc(CN2[C@@H](CC(=O)O)c3cc(F)ccc3S2(=O)=O)cc1 | 1.62% (inactive)
COC(=O)c1cnc(Nc2cc(C)ccc2OC)c2ccccc12 | -1.59% (inactive)
O=C(OCc1ccccc1)c1ccc(O)cc1 | -3.01% (inactive)
COc1ccc(/C=C2\CC3(OC(C)=O)CCCN2C3)cc1 (configuration not stated) | 1.87% (inactive)

SMILES | activity
O=S(=O)(c1ccccc1)c1nc(-c2ccccc2F)oc1NCc1cccnc1 | -3.4% (inactive)
Cc1cc(Br)ccc1NC(=O)c1cnc(N2CCN(c3ccccn3)CC2)c2ccccc12 | 0.52% (inactive)
COc1cccc(CN(C)CC(=O)NCc2ccccc2Cl)c1OC | -3.26% (inactive)
CCn1c(CNC(=O)c2ccco2)nnc1SCC(=O)Nc1cccc(F)c1 | -8.25% (inactive)
Cc1ccc(-n2c(C)cc(/C=C(\C#N)C(=O)NCC3CCCO3)c2C)cc1 (configuration not stated) | -8.1% (inactive)
O=C(NCc1ccc(Cl)cc1)c1cc2c(nc3sccn32)s1 | 25.1% (active)
Cc1ccc(-c2nc3c(C)cc(Br)cn3c2Cc2ccccc2)cc1 | 27% (active)
Cc1ccc(C(=O)Nc2nnc(-c3cccs3)s2)cc1C | 22.5% (active)
O=C(CSc1nc2ncccc2[nH]1)Nc1ccc2c(c1)OCCO2 | -0.69% (inactive)
CSc1ccccc1NC(=O)CN(C)CC(=O)Nc1cccc(Br)c1 | -5.77% (inactive)
CCCCN1CCN(C(=O)c2ccc3c(c2)NC(=O)C(C)(C)O3)CC1 | -3.01% (inactive)
CS(=O)(=O)N(Cc1ccccc1)c1ccc(C(=O)NN=C2CCCCCC2)cc1 | 1.02% (inactive)
CC1(C)CC2CC(C)(CN2c2ncnc3ccc(Br)cc23)C1 (configuration not stated) | 20.4% (active)
N#Cc1ccc(C(=O)OCC(=O)NC(=O)NC2CCCCC2)cc1 | -4.11% (inactive)
O=C(Nc1cccc(Cl)c1)OC1CC2CC1[C@H]1CCCCN1[C@H]2Cc1ccccc1 (some centres not stated) | 0.26% (inactive)
Cc1ccc(C2=Nc3c(ccc4ccccc34)C(c3ccncc3)=NN2)cc1 | 3.5% (inactive)
O=C(COc1ncnc2c(Cl)cc(Cl)cc12)N1CCN(S(=O)(=O)c2ccccc2)CC1 | 25.2% (active)
COC(=O)C1=C(C)N(Cc2ccccc2C(F)(F)F)C(=NCc2ccc(OC)cc2)NC1c1cccc(C(F)(F)F)c1 (configuration not stated) | 3.37% (inactive)
O=S(=O)(c1ccccc1)c1nc(Cc2ccccc2)oc1N1CCOCC1 | -4.54% (inactive)
COC(=O)c1cccc(Cn2ccc3ccc(-c4ccc5ccn(C(=O)C6CCCCC6)c5c4)cc32)c1 | 33.7% (active)
COc1ccc(C(=O)COC(=O)C(O)c2ccccc2)c(OC)c1 (configuration not stated) | 7.39% (inactive)
Cc1ccc(NC(=O)Nc2cc(C)nn2-c2ccccc2)cc1 | -3.54% (inactive)
O=C(CSc1ccccn1)N1CCN(S(=O)(=O)c2ccc(Cl)cc2)CC1 | -4.04% (inactive)

SMILES | activity
CC1(Oc2ccccc2-c2ccno2)CCN(Cc2ccc(-c3ccccc3)o2)C1 (configuration not stated) | -3.17% (inactive)
CN(C(=O)COc1ncnc2c1cnn2-c1ccccc1)C1CCCCC1 | 1.94% (inactive)
Cc1ccc(NS(=O)(=O)c2cc3c(cc2Br)NC(=O)CO3)cc1C | 23.4% (active)
O=C(CCC(=O)c1cccs1)NC1CCCCCC1 | 3.87% (inactive)
COCCSc1nnc(NC(=O)c2cc(OC)c(OC)cc2[N+](=O)[O-])s1 | 7.5% (inactive)
CCCOc1cc(C)c(S(=O)(=O)n2nnc3ccccc32)cc1C | -0.13% (inactive)
O=S(=O)(c1ccc(Br)cc1)c1nc(-c2ccccc2)oc1NCc1cccnc1 | 27.6% (active)
CCOc1ccc(-c2nnc3ccc(SC)nn23)cc1 | 48.8% (active)
C=CCN(N=Nc1cccc([N+](=O)[O-])c1)c1cccc([N+](=O)[O-])c1 | 9.23% (inactive)
COc1ccc(-c2nnc(SCC(=O)c3ccc4c(c3)OCCO4)o2)cc1 | 39.7% (active)
O=C(CSc1nc2[nH]c(=O)[nH]c(=O)c2s1)Nc1cccc(F)c1 | -1.8% (inactive)
O=C(CC12CC3CC(CC(C3)C1)C2)NCc1ccco1 | -3.49% (inactive)
CCOC(=O)c1[nH]c2ccc(C)cc2c1N=C(C)N(C)C | 0.97% (inactive)
CCNC(=O)C1(C)CCCN(C(=O)c2c(C)noc2C)C1 (configuration not stated) | -9.88% (inactive)
COc1ccc(-c2nc3n(c(=O)c2C#N)CCS3)c(OC)c1 | 0.62% (inactive)
CCOc1ccc(C(=O)Nc2nccs2)cc1[N+](=O)[O-] | 13.7% (inactive)
CCc1c(-c2ccccc2)nc(N)c(C#N)c1-c1cccs1 | 12% (inactive)
Fc1ccc(-c2ccc(-c3nn4c(-c5ccco5)nnc4s3)o2)cc1 | -8.14% (inactive)
O=c1cc(N2CCCCC2)c(-c2ccccc2)nn1Cc1cccc(F)c1 | 30.7% (active)
CC(C)CC(=O)Nc1cc(C(F)(F)F)ccc1N1CCOCC1 | -4.25% (inactive)
Cc1ccc(N(C(=O)Cc2cccs2)C2C=CS(=O)(=O)C2)cc1Cl (configuration not stated) | 8.02% (inactive)
O=C(CCn1c(=S)[nH]c2cc3c(cc2c1=O)OCO3)NCc1ccc(Cl)cc1 | 21.7% (active)
CC1(C)NC(=O)N(CC(=O)Nc2cc(C(F)(F)F)cc(C(F)(F)F)c2)C1=O | 3.72% (inactive)
